# The list is not random: actives were taken first. Their share in the collection is about 2.4%.
# D2 PAM-1: potentiates the human D2 dopamine receptor allosterically; potentiation, % (concentration not given with the values); DiscoveRx D2 beta-arrestin cells, luminescence, 90 min; 100% = 57 uM dopamine signal; 360,000 tested, 0.23% active; P14416; in the data active = potentiation above about 50%; inconclusive = mostly about 30% to 49%
# Target sequence (P14416 whole entry, looked up): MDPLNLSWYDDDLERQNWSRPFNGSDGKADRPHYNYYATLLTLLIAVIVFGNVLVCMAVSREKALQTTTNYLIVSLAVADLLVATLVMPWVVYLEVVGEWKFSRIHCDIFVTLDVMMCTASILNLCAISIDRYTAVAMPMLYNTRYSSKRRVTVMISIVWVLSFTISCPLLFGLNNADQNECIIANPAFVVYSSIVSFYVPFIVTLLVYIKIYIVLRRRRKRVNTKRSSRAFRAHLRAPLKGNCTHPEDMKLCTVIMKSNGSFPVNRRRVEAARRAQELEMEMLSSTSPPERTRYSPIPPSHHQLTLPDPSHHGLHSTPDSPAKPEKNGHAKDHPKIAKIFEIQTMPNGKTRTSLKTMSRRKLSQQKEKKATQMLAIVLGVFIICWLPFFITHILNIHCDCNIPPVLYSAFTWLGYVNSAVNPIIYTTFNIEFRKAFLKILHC
#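 D2 cells co-treated with compound plus 50 nM dopamine (EC20) for 90 min at 37 deg C to detect potentiation. Beta-arrestin recruitment was read as enzyme-fragment luminescence after 1 h at ambient temperature. Full response was set by 57 uM dopamine.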
# D2 antag: antagonists of human D2 dopamine receptor. HEK293 TREx D2 cells, calcium flux, dopamine EC80. P14416. 340,000 tested, 2% active. AID 485344. inhibition, % at 10 µM; in the data active = inhibition above about 30%; inactive = below that, where a call was filed
#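 Read-out: kinetic calcium fluorescence (1 cycle/s) in inducible HEK293 T-REx D2 cells after an EC80 dopamine addition that followed 180 s compound preincubation. Loss of the dopamine response indicates antagonism.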
# D2 PAM-2: D2 dopamine receptor (human) potentiation | P14416 | HEK293 T-REx D2, calcium flux, EC20 dopamine potentiation | potentiation, % at 10 µM | 340,000 tested, 0.34% active | AID 485347;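 active = potentiation over 3 SD above the plate norm, cut at about 30% in these data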
#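 Potentiation of an EC20 dopamine calcium response is measured in a force-coupled, tetracycline-inducible Hek293 Trex D2 line. Compound-only kinetic reads over 180 s flag agonists before dopamine addition.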
# D2 ag-1: activates the human D2 dopamine receptor | P14416 | HEK293 T-REx D2 cells, calcium flux agonist mode | activation, % at 2 µM | 340,000 tested, 0.53% active | AID 485358;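 active = activation over 3 SD above normal in the single-dose calcium agonist read, cut at about 30% in these data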
#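 Tetracycline-induced HEK293 T-REx cells with force-coupled D2 receptor, plated overnight at 30 C, loaded with no-wash calcium dye. After a 10 s baseline, compound was pin-added and calcium flux read kinetically for 180 s; calcium rises flagged agonists.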
# D2 ag-2: human D2 receptor agonism in beta-arrestin assay | AID 624465 | DiscoveRx PathHunter D2 beta-arrestin, luminescence, 90 min; 100% = 57 uM dopamine signal | 360,000 tested, 0.084% active | P14416 | activation, % (test concentration not listed); in the data active = activation above about 40%; inconclusive = between about 15% and that limit
#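 Agonist mode: compounds alone added to overnight-plated D2 PathHunter cells for 90 min at 37 C, with 57 uM final dopamine (EC100) defining full response. Beta-arrestin recruitment detected by chemiluminescent reagent, read after 1 h at ambient temperature.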
# Numbers stand for hits; - = inactive; ? = inconclusive; . = no result given.
SMILES,D2 PAM-1,D2 antag,D2 PAM-2,D2 ag-1,D2 ag-2
CC(=O)/C(=N\Nc1ccccc1)Oc1ccc([N+](=O)[O-])cc1,-,-,34,-,-
COc1cccc(/C=N/NC(=S)Nc2cccc(S(=O)(=O)N(C)C)c2)c1,-,-,-,-,-
Nc1ccc2oc(-c3ccccn3)nc2c1,-,-,50,-,-
O=C1CC(c2ccc3c(c2)OCO3)c2cc3c(cc2N1)OCO3 (configuration not stated),-,-,-,-,-
O=C(C1CCN(S(=O)(=O)N2CCOCC2)CC1)N1CCc2ccccc21,-,36,-,-,-
Cc1cccc(-n2c3nc(=O)[nH]c(=O)c-3cc3ccc(Cl)cc32)c1C,.,.,-,-,.
CC1(CC(=O)N/N=C/c2ccc(OCc3ccc(Cl)cc3Cl)cc2)OCCCO1,-,-,-,-,-
C=C1CCN([C@@H](C)C(=O)OCc2cccc(C)c2)S(=O)(=O)c2ccccc21,-,31,-,-,-
COc1cc(CCC(=O)OCC(=O)Nc2ccc(C(N)=O)cc2)cc(OC)c1OC,-,39,-,-,-
O=C1CC(N2CCC(O)(c3ccc(Cl)cc3)CC2)C(=O)N1 (configuration not stated),-,31,-,-,-
Cc1c(C(=O)N2CCN(S(=O)(=O)c3ccccc3)CC2)oc2ccccc12,-,34,-,-,-
CCCCN1CCc2c1nc1ccc(Br)cc1c2N,-,68,-,-,-
CC(C)[C@H]1CN=C2N(C[C@H](C)NC(=O)CCC3CCCCC3)[C@H](Cc3ccc(O)cc3)CN21,-,77.1,-,-,-
COc1ccc(-c2cc3c(=O)n(CC(=O)NCCCN4CCC(Cc5ccccc5)CC4)ncn3n2)cc1,-,89,-,-,-
COc1cc(/C=N/NC(=O)CC2(C)OCCCO2)ccc1OCc1ccc(Cl)cc1Cl,-,31,-,-,-
Cc1cc(S(=O)(=O)N2CCN(c3ccccn3)CC2)ccc1F,-,33,-,-,-
Cc1ccc(S(=O)(=O)N2CCC(C(=O)N3CC(C)OC(C)C3)CC2)cc1 (configuration not stated),-,50,-,-,-
CCOC(=O)CNc1ccc2c(c1)OCO2,-,40,.,-,-
CCOC(=O)c1cc2c(=O)n3ccccc3nc2n(CCOC)c1=NC(=O)C(C)(C)C,-,-,-,-,-
Cc1ccc(Cl)cc1NC(=O)c1ccc(NC(=O)N2CCSc3ncccc32)cc1,.,.,-,-,.
FC(F)(F)c1ccc(Cl)c(N/N=C/c2ccc(N3CCOCC3)s2)c1,72,.,.,.,?
COc1ccc(C(CC(=O)O)NC(=O)C2CCCCC2)cc1 (configuration not stated),-,-,-,-,-
COc1ccc(CCNC(=O)c2ccc3c(c2)c(C)c(C)n3Cc2ccc(F)cc2)c(OC)c1OC,.,.,-,-,.
COc1ccc(CNC(=O)CCc2nc3cccnc3n2Cc2ccccc2)cc1,.,.,-,-,.
O=C(CSc1ncc2c(n1)-c1ccccc1N(Cc1ccccc1)S2(=O)=O)Nc1ccccc1,.,.,-,.,.
SMILES,D2 PAM-1,D2 antag,D2 PAM-2,D2 ag-1,D2 ag-2
O=C1C(=O)N(C2CCN(S(=O)(=O)c3ccccc3)CC2)CCN1Cc1ccccc1,.,.,-,-,.
CC(=O)N1CCc2cc(S(=O)(=O)NC(C(=O)Nc3ccc(C)cc3C)C(C)C)ccc21 (configuration not stated),.,.,-,-,.
O=C(COC(=O)c1cc([N+](=O)[O-])ccc1N1CCOCC1)Nc1ccc(Cl)cc1,-,41.8,-,-,-
CCN(CC(=O)Nc1cc(Cl)ccc1C)C(=O)CCOc1ccccc1C,-,31.2,-,-,-
c1csc(-c2nnc(NC3CCCCC3)c3ccccc23)c1,-,43.2,-,-,-
CCOc1ccc(C(CC(=O)Nc2cc(C)c(Cl)cc2OC)N2Cc3ccccc3C2=O)cc1OC (configuration not stated),.,.,-,-,.
CC(C)c1ccc(S(=O)(=O)c2cnc(SCC(=O)Nc3cccc(C(F)(F)F)c3)nc2N)cc1,.,.,-,-,.
COCCNCC1C(Oc2ccc(Cl)cc2)C(=O)N1c1ccccc1C (configuration not stated),-,50.4,-,-,-
CCOC(=O)c1cccc(NC(=O)c2ccc3snnc3c2)c1,.,.,-,.,.
Cc1nc2c(-c3ccccc3)cnn2c(N2CCOCC2)c1C,-,31,-,-,-
CCc1nn(CC(=O)NCCCN2CCc3ccccc3C2)c(=O)c2cc3sccc3n12,-,79,-,-,-
O=C(CN1CCN(c2ccccc2F)CC1)c1ccc(O)c(O)c1,-,-,-,61.1,-
O=C(Nc1ccccc1O)c1cc(S(=O)(=O)N2CCCC2)ccc1Cl,.,.,-,-,.
CCCCNc1c(-c2ccc(SC3CCCCC3)c(OC)c2)nc2ccc(C)cn12,-,.,.,.,-
CCc1ccc(-n2c(=O)c3c(C)c(C(=O)N(C)C)sc3n(CC(=O)NCC3CCCO3)c2=O)cc1 (configuration not stated),-,-,-,-,-
COc1ccc(S(=O)(=O)NC2CCN(Cc3ccccc3)CC2)cc1NC(C)=O,-,-,-,-,-
N/C(=N\OC(=O)c1ccc(Br)cc1)c1ccncc1,52,-,-,-,42
COc1ccc(CNC(=O)C2CCN(S(=O)(=O)c3ccc(F)cc3)CC2)cc1,.,.,-,-,.
Cc1ccc(N2CCN(CC3CC=CCC3)CC2)cc1 (configuration not stated),-,36.5,-,-,-
COc1ccc(CNC(=O)Cn2ccc3cc(S(=O)(=O)N4CCCCC4)ccc32)cc1OC,.,.,-,-,.
CCOC(=O)c1c(NC(=O)COC(=O)c2ccc(O)cc2)sc(C(=O)N(C)C)c1C,-,-,36,-,-
COc1cc(NC(=O)c2cccc3c(-c4cccnc4)coc23)cc(OC)c1OC,-,.,.,.,44
CC(=O)N1N=C(c2cccnc2)OC1c1ccc(C(C)C)cc1 (configuration not stated),-,55,-,-,-
COc1cc(C)c(/C=C(\C#N)C(=O)Nc2ccc(C)cc2)cc1C(C)C,-,75,-,-,-
Cc1ccsc1C=Nc1ccc(O)cc1,75,-,-,-,?
SMILES,D2 PAM-1,D2 antag,D2 PAM-2,D2 ag-1,D2 ag-2
COc1ccccc1N1CCN(Cc2cnc3ccc(Cl)cn23)CC1,-,55.2,-,-,-
CN1CCC(=O)N([C@H](CSc2ccccc2)c2ccccc2)CC1,-,-,-,-,-
CCOC(=O)C1CCCN(c2nc3c(S(=O)(=O)c4ccc(C)c(C)c4)nnn3c3ccc(Cl)cc23)C1 (configuration not stated),.,.,-,-,.
CCC(C)NCCCCOc1ccc(Cl)cc1C (configuration not stated),-,.,.,.,-
CC1(c2ccccc2)CC(C)(C)N(C(=O)c2cccc(Cl)c2)c2ccccc21 (configuration not stated),.,.,-,-,.
O=C(NCc1ccc2c(c1)OCO2)Nc1cccc2ccccc12,-,-,-,-,-
Cc1noc(C)c1S(=O)(=O)NCCN1CCN(c2ccccc2)CC1,-,33,-,31,-

# Source: PubChem BioAssay (National Center for Advancing Translational Sciences (NCATS))
